# Measurements taken from PubChem BioAssay AID1259422 (The Scripps Research Institute Molecular Screening Center, 2018).
# Out of some 640,000 compounds screened, about 9,300 (1.5%) were called active. No stated cut-off is given here; in the data, active means inhibition above about 32%; inactive means the rest. The entries come from a sample that favours actives as a whole.
# Experiment: TEAD-YAP interaction inhibition, primary screen, TEAD-YAP interaction inhibitor project, luminescence, HEK-TIYL cells (AID 1259422);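 further: 0% = median of test compound wells and 100% = reference inhibitor wells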
# Conditions: TEAD-Gal4/YAP UAS-luciferase luminescence, at 9.12 µM, active compounds read high
row,Compound,inhibition
1,Cc1nn(C)c(C)c1NC(=O)c1c([N+](=O)[O-])cnn1C,4.42% (inactive)
2,CC(=O)Oc1ccc(C(=O)Nc2ccncc2)cc1,1.93% (inactive)
3,O=C(Oc1ccc2c(c1)C(=O)c1cc(OC(=O)c3cccnc3)ccc1-2)c1cccnc1,-14.7% (inactive)
4,O=C(N/N=C/c1ccc2c(c1)OCO2)C12CC3CC(CC(C3)C1)C2,-46.5% (inactive)
5,O=C(O)CC1SC(=Nc2ccccc2)NC1=O (stereo not given),4.55% (inactive)
6,O=C(CN1C(=O)COc2ccc(Cl)cc21)Nc1ccccc1F,3.36% (inactive)
7,COc1ccc(C(=O)Nc2nc(C)c(C)s2)c(OC)c1,94.8% (active)
8,c1cc(Nc2nc(Nc3ccc(N4CCOCC4)cc3)c3ncn(-c4ccsc4)c3n2)ccn1,-4.11% (inactive)
9,COc1cc(OC)cc(C(=O)N/N=C(\C)CC(=O)NC2CCCCCCC2)c1,54.5% (active)
10,CN(C(=O)Cn1nc2c3ccccc3nc(C3CC3)n2c1=O)C1CCCCC1,-4.4% (inactive)
11,COc1ccccc1OCC(=O)Nc1ncc(Cc2cccc(C)c2)s1,3.43% (inactive)
12,COc1ccc(CCNC(=O)CCS(=O)(=O)c2cccc3cccnc23)cc1OC,10.6% (inactive)
13,Cc1ccc(N2CCN(C(=O)c3c(F)cccc3Cl)CC2)nn1,-8.28% (inactive)
14,Cc1ccc(C(=O)NCCNc2ccc([N+](=O)[O-])cc2Cl)cc1,34.1% (active)
15,CCOC(=O)c1sc(NC(=O)c2cccc(Cl)c2)c(C(=O)OCC)c1C,-1.99% (inactive)
16,CCOc1cc(/C=C2/N=C(c3ccc(Cl)cc3)OC2=O)ccc1OCc1ccc(Cl)cc1,-7.55% (inactive)
17,Clc1ccc(CN2CCC[C@H]2c2nc3ccc(-c4ccncc4)cc3[nH]2)cc1,-0.35% (inactive)
18,Cc1ccccc1-n1c(C)cc(/C=C2\NC(=O)NC2=O)c1C,57.4% (active)
19,O=C(NC1CC1)c1cccc(N2CCc3ccccc3C2)n1,-13.8% (inactive)
20,Cc1cc(C(=O)N(Cc2ccccn2)c2nc3ccccc3s2)on1,69.7% (active)
21,COc1ccc(C(=O)/C=C/Nc2ccccn2)cc1,53.5% (active)
22,Cc1cc2nn(-c3ccccc3)nc2cc1NC(=S)NC(=O)c1oc2ccccc2c1C,7.4% (inactive)
23,CCOc1ccc(C2C(C(=O)NC)=C(C)Nc3nc4ccccc4n32)cc1OC (stereo not given),-6.37% (inactive)
24,CCOc1ccccc1OCC(=O)NN,58.7% (active)

row,Compound,inhibition
1,COc1c(C(=O)Nc2ccc(NC(C)=O)cc2)ccc2ccccc12,-28.1% (inactive)
2,CN(C)c1cccc(Nc2nc(NCCN3CCOCC3)c3ncn(-c4ccccc4)c3n2)c1,3.8% (inactive)
3,Cc1cc(NC(=O)c2ccccc2Br)ccc1O,77% (active)
4,O=C(NCc1ccccc1)C1CC12CCN(C(=O)Cc1ccsc1)CC2 (stereo not given),-4.7% (inactive)
5,FC(F)(F)c1cccc(N2N=C(/C=C/c3ccccc3)CC2c2ccccc2)c1 (stereo not given),-3.08% (inactive)
6,CCC(CO)Nc1ccc2ncc(-c3ccc(N4CCOCC4)cc3)n2n1 (stereo not given),-1.73% (inactive)
7,CC(=O)Nc1ccc2nc(SCC(=O)Nc3ccccc3F)sc2c1,-58.7% (inactive)
8,Cc1ccc(CC(=O)Nc2ncccn2)cc1,1.2% (inactive)
9,CC(=O)c1ccc(NC(=O)CN2C(=O)C3C4CCC(C4)C3C2=O)cc1 (stereo not given),-12% (inactive)
10,COc1ccc(-n2nc(C(=O)N3CCN(C)CC3)c3ccccc3c2=O)c(OC)c1,3.03% (inactive)
11,COC(=O)/C=C1/C(=O)Nc2ccccc21,63.4% (active)
12,CCCCOC(=O)c1cc(-c2ccc(OC)cc2)nc2ccc(Br)cc12,0.12% (inactive)
13,Cc1cccc(C(=O)Nc2sc3c(c2C(=O)Nc2ccccn2)CCCC3)c1,-4.61% (inactive)
14,O=C(NC1CC1)C1CCN(C(=O)c2sccc2-n2cccc2)CC1,0.5% (inactive)
15,Cc1ccc(NC(=O)/C(=C/c2ccc(Cl)cc2)NC(=O)c2ccco2)cc1,-3.43% (inactive)
16,O=C(c1ccc([N+](=O)[O-])cc1)N1CCN(c2cccc(Cl)c2)CC1,-1.04% (inactive)
17,CC[n+]1cc(C)ccc1/C=C/c1ccc(N(C)C)cc1,86.9% (active)
18,O=C(O)CCN1C(=O)/C(=C\c2ccc(C(=O)O)cc2)SC1=S,-5.44% (inactive)
19,COc1ccc(-n2cnc3cc(C(=O)NCc4ccccc4OC)ccc32)cc1,4% (inactive)
20,COc1ccc(-c2c(Nc3cccc(C)c3)c(=O)c2=O)cc1,4.83% (inactive)
21,O=C(CN1C(=O)c2ccccc2S1(=O)=O)N1CCN(Cc2ccccc2)CC1,-9.54% (inactive)
22,O=C(Nc1cccc(O)c1)c1cncc(Br)c1,-19.1% (inactive)
23,Cn1c(C2COc3ccccc3O2)nc2ccc(-c3cn[nH]c3)cc21 (stereo not given),-90.1% (inactive)
24,CCc1cc(=O)[nH]c(NC2CCN(S(=O)(=O)c3ccccc3)CC2)n1,4.67% (inactive)

row,Compound,inhibition
1,Cc1occc1C(=O)Nc1cccc(O)c1,37.5% (active)
2,CN(C)c1ccc(C=NCC(O)CN=Cc2ccc(N(C)C)cc2)cc1 (stereo not given),3.49% (inactive)
3,CCC(=O)Nc1ccc(NC(=O)COc2ccc(Br)cc2)cc1C,0.24% (inactive)
4,COc1ccc(-c2nc(Nc3cc(OC)c(OC)c(OC)c3)c3ncn(C(C)C)c3n2)cc1,23.6% (inactive)
5,CC(Oc1cccc2cccnc12)C(=O)NNC(=S)NC(=O)c1cc2ccccc2oc1=O (stereo not given),3.86% (inactive)
6,COc1ccc2occ(C(=O)c3ccc(N=C(C)N(C)C)cc3)c2c1,-23.4% (inactive)
7,CCOc1cccc(-c2cc(C(=O)N/N=C/c3ccccc3O)[nH]n2)c1,-2.87% (inactive)
8,CCN(c1cccc(C)c1)S(=O)(=O)c1cc(C(=O)Nc2ccc(Oc3ccccc3)cc2)ccc1F,35.4% (active)
9,NC(=O)c1c(NC(=O)c2ccc(Br)o2)sc2c1CCCC2,3.19% (inactive)
10,Cc1nc2sc(C(c3ccc([N+](=O)[O-])cc3)N3CC(C)CC(C)C3)c(O)n2n1 (stereo not given),21.1% (inactive)
11,Cc1ccc2cc(CN(CCCO)S(=O)(=O)c3ccccc3[N+](=O)[O-])c(=O)[nH]c2c1,-39.4% (inactive)
12,Oc1ccc(/C=N/Nc2nn[nH]n2)c(O)c1,-11.8% (inactive)
13,COCCCNc1ncnc2sccc12,-4.31% (inactive)
14,COc1ccc(-c2nc(C)cc(Nc3cc(OC)c(OC)c(OC)c3)n2)cc1,46.8% (active)
15,Cc1nc(N)sc1-c1csc(Nc2ccc(O)cc2)n1,2.78% (inactive)
16,Cc1ccc2nc(NCc3ccccc3)nc(-c3ccccc3)c2c1,-0.32% (inactive)
17,CCOC(=O)C1=C(C)N=c2s/c(=C/c3cc(Br)c(N4CCOCC4)o3)c(=O)n2C1c1ccc(OC)cc1 (stereo not given),4.11% (inactive)
18,Nc1nc(SCC(=O)Nc2ccc(F)c(Cl)c2)n[nH]1,4.23% (inactive)
19,CCn1c(COc2ccccc2)nnc1Sc1ccc([N+](=O)[O-])cc1C=O,59.5% (active)
20,Cc1ccc(S(=O)(=O)N2CCCCC2CCNC(=O)C(=O)NCCO)cc1 (stereo not given),-1.73% (inactive)
21,Nc1nonc1-c1nc2ccccc2n1CC(=O)N/N=C\c1cccc(F)c1,10.8% (inactive)
22,CCOc1ccc(C2C(C#N)=C(N)N(c3cccc(C)c3)C3=C2C(=O)CC(C)(C)C3)cc1 (stereo not given),56.6% (active)
23,COc1ccc(N2CC(CNC(=O)c3cccs3)CC2=O)cc1 (stereo not given),6.17% (inactive)
24,COCCNCC(=O)Nc1cccc2ccccc12,8.26% (inactive)

row,Compound,inhibition
1,COc1ccc2nc(/C(C#N)=C\c3ccc(N4CCOCC4)cc3)[nH]c2c1,-25.6% (inactive)
2,O=C(CNc1cccc(Br)c1)Nc1ccccc1C(=O)Nc1ccccc1,2.84% (inactive)
3,CCC1CN(Cc2cn(CC)nc2C)Cc2cc(OC)ccc2O1 (stereo not given),4.73% (inactive)
4,COc1ccc(CCn2c(SCC(=O)Nc3ccc(C)c(C)c3)nc3ccccc3c2=O)cc1OC,8.03% (inactive)
5,Cc1occc1C(=O)Nc1cccc(F)c1,-4.37% (inactive)
6,CCc1ccccc1N(CC(=O)Nc1cccc(F)c1)S(C)(=O)=O,-13.9% (inactive)
7,O=C(Cc1c(F)cccc1Cl)Nc1ccc(Cl)cn1,-7.57% (inactive)
8,COc1ccc(Cl)cc1Nc1c(-c2ccc3c(c2)OCC(=O)N3)c(=O)c1=O,2.85% (inactive)
9,CNC(=O)c1ccc(Cl)c([N+](=O)[O-])c1,8.77% (inactive)
10,CC(C)CCNS(=O)(=O)c1ccc2[nH]c3nc4nc(-c5ccc(Br)cc5)cn4nc3c2c1,6.91% (inactive)
11,Cc1cc(C(=O)Nc2ccccc2C(F)(F)F)ccc1[N+](=O)[O-],-8.76% (inactive)
12,O=C(Nc1ccc(N2CCOCC2)c(Cl)c1)c1ccc(-c2ccccc2[N+](=O)[O-])o1,11.7% (inactive)
13,COc1ccc(Nc2ncc(-c3cccc(NC(C)=O)c3)n3ccnc23)cc1,-67.3% (inactive)
14,Cc1ccc(N(C(=O)c2snc(C(N)=O)c2N)C(C)C(=O)NC(C)(C)C)cc1C (stereo not given),-0.01% (inactive)
15,CCC(=O)Oc1ccc(OC)cc1C1Oc2nc(SC)nnc2-c2ccccc2N1C(=O)CC (stereo not given),-5.21% (inactive)
16,FC(F)(F)c1cccc(N2CCN(CCN3CCOCC3)CC2)c1,-6.06% (inactive)
17,CC(=O)c1c(C)oc2c1cc(NS(=O)(=O)c1ccc(C)cc1)c1ccccc12,62.9% (active)
18,Cc1ccc(C)c(N(Cc2ccccc2C)S(C)(=O)=O)c1,-3.99% (inactive)
19,COc1cccc(C2=CC(c3cccc(OC)c3)n3ncnc3N2)c1 (stereo not given),39.1% (active)
20,OCCC1CCCCN1c1ccnc2c(-c3ccc(F)c(Cl)c3)cnn12 (stereo not given),41.4% (active)
21,COC(=O)C1=CN(Cc2ccc(OC)c(OC)c2)C=C(C(=O)OC)C1c1cccc(OCc2ccccc2)c1,55.4% (active)
22,O=C(Nc1cccc(Br)c1)c1ccccc1[N+](=O)[O-],-3.71% (inactive)
23,COc1ccccc1N1CCN(C(=O)COc2ccc(Cl)cc2C)CC1,58.5% (active)
